{"source": "PubChem BioAssay (EPA / NIEHS)", "note": "Active and inactive are the calls of the source. How the source made its calls: active means hit-call score of the fitted dose curve at least 0.9, where 1 is the maximum; inactive means score below 0.9."}
{"molecular_target": "Nuclear respiratory factor 1 (Homo sapiens) (UniProt Q16656)", "sequence (Q16656 whole entry, looked up)": "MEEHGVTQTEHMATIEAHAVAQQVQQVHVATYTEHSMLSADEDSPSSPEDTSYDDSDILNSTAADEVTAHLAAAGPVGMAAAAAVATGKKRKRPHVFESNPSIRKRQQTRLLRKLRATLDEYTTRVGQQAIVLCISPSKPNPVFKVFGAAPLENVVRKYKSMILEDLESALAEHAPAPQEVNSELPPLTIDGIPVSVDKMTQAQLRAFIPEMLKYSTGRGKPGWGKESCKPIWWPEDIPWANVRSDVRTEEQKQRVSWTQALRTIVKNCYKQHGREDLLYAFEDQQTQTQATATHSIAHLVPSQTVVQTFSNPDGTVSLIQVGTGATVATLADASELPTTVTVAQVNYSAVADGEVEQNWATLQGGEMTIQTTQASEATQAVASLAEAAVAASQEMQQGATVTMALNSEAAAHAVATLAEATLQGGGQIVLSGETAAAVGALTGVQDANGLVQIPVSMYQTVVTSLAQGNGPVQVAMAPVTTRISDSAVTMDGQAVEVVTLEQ", "experiment": "ATG_NRF1_CIS: Attagene CIS-FACTORIAL HepG2 Assay for human Nuclear Respiratory Factor 1 (NRF1) Orphan Gene (AID 2282987)", "conditions": "HepG2 NRF1 cis-element reporter, Attagene multiplex; actives raise or lower the signal", "experimental": "ATG_CIS is a cell-based, multiplexed-readout assay that uses HepG2, a human liver cell line, with measurements taken at 24 hours after chemical dosing in a 24-well plate.ATG_NRF1_CIS is one of 52 assay component(s) measured or calculated from the ATG_CIS assay. It is designed to make measurements of mRNA induction, a form of inducible reporter, as detected with fluorescence intensity signals by Reverse transcription polymerase chain reaction (RT-PCR) and Capillary electrophoresis technology.Data from the assay component ATG_NRF1_CIS was analyzed into 1 assay endpoint. This assay endpoint, ATG_NRF1_CIS, was analyzed with bidirectional fitting relative to DMSO as the negative control and baseline of activity. Using a type of inducible reporter, measures of mRNA for gain or loss-of-signal activity can be used to understand the reporter gene at the transcription factor-level as they relate to the gene NRF1. Furthermore, this assay endpoint can be referred to as a primary readout, because this assay has produced multiple assay endpoints where this one serves a reporter gene function. To generalize the intended target to other relatable targets, this assay endpoint is annotated to the dna binding intended target family, where the subfamily is nuclear respiratory factors.\nHuman liver HepG2 cells are transiently transfected with multiple reporter transcription units (MRTUs) in 6-well plates using FuGene 6 reagent (Roche; 3 ml FuGene/1 mg DNA). The MRTU constructs are regulated by a cis-regulating element (promoter). […] A major difference between the CIS and TRANS system is that in CIS activities of endogenous TFs are measured, whereas the TRANS assay evaluates changes in activities of exogenous, chimeric NR-Gal4 proteins. […] At the end of 24 hour incubation, total RNA was isolated using TriZol reagent (Invitrogen). The isolated RNA is then reverse-transcribed using oligo(dT) primer and Mo-MLV reverse transcriptase (Invitrogen) with DNAse I (Ambion) treatment for 30 min. The one-tenth of the produced cDNA was amplified by PCR using Taq DNA polymerase (Invitrogen) and two reporter sequence-specific primers. The PCR products were fluorescently labeled by primer extension with 6-arboxyfluorescein (6-FAM) 5'-labeled reporter sequence-specific primer (2 min at 95 C, 20 s at 68 C and 10 min at 72 C) and these products were digested with 5U of HpaI (New England Biolabs) for 2h at 37 C. The fragments were purified using Qiaquick PCR columns (Qiagen), analyzed on an ABI 3130xL genetic analyzer (Applied Biosystems) with peak positions identified by using a set of X-rhodamine (ROX)-labeled MapMarker1000 molecular weight standards (BioVentures). The raw capillary electrophoresis data was processed using Attagraph software (Attagene)."}
{"smiles": "O=P(O)(Oc1ccccc1)Oc1ccccc1", "outcome": "inactive"}
{"smiles": "CCOP(=O)(OCC)Oc1ccc([N+](=O)[O-])cc1", "outcome": "inactive"}
{"smiles": "Nc1ccc([N+](=O)[O-])cc1N", "outcome": "inactive"}
{"smiles": "CCN(CC)C(=S)S", "outcome": "inactive"}
{"smiles": "C=CCN(CC=C)C(=O)C(Cl)Cl", "outcome": "inactive"}
{"smiles": "CCC(C)c1cc([N+](=O)[O-])cc([N+](=O)[O-])c1OC(=O)C=C(C)C", "note": "(stereo not given)", "outcome": "inactive"}
{"smiles": "CC=Cc1ccc2c(c1)OCO2", "outcome": "inactive"}
{"smiles": "[CH3][Sn]([CH3])([Cl])[Cl]", "outcome": "inactive"}
{"smiles": "SCc1ccco1", "outcome": "inactive"}
{"smiles": "ClCCCCCCCl", "outcome": "inactive"}
{"smiles": "CC1(C)C(=O)NC(=O)NC1=O", "outcome": "inactive"}
{"smiles": "CN(C)CCC#N", "outcome": "inactive"}
{"smiles": "CC1CCCC1.[C-]#[O+].[C-]#[O+].[C-]#[O+].[Mn]", "outcome": "inactive"}
{"smiles": "CC(C)COP(=O)(OCC(C)C)OCC(C)C", "outcome": "inactive"}
{"smiles": "CCOC(=O)C1OC1(C)c1ccccc1", "note": "(stereo not given)", "outcome": "inactive"}
{"smiles": "c1cc(OCC2CO2)ccc1Cc1ccc(OCC2CO2)cc1", "note": "(stereo not given)", "outcome": "inactive"}
{"smiles": "C[N+](C)(C)CC(=O)[O-]", "outcome": "inactive"}
{"smiles": "N#CCNCC#N", "outcome": "inactive"}
{"smiles": "O=C(O)COc1ccccc1", "outcome": "inactive"}
{"smiles": "CCOC(=O)NC(=S)Nc1ccccc1NC(=S)NC(=O)OCC", "outcome": "inactive"}
{"smiles": "COc1ccc(CO)cc1", "outcome": "inactive"}
{"smiles": "O=C=Nc1ccccc1", "outcome": "inactive"}
{"smiles": "CC(C)CCCCCCCOC(=O)c1ccccc1C(=O)OCCCCCCCC(C)C", "outcome": "inactive"}
{"smiles": "Nc1ccccc1", "outcome": "inactive"}
{"smiles": "C[C@]12CCC(=O)C(O)=C1CC[C@@H]1[C@@H]2CC[C@]2(C)C(=O)CC[C@@H]12", "outcome": "inactive"}
{"smiles": "C[N+](C)(C)CC(=O)O", "outcome": "inactive"}
{"smiles": "O=C(NCNC(=O)NC1C(=O)NC(=O)N1CO)NC1C(=O)NC(=O)N1CO", "note": "(stereo not given)", "outcome": "inactive"}
{"smiles": "c1ccc2c(c1)CCCC2", "outcome": "inactive"}
{"smiles": "c1ccc(P(c2ccccc2)c2ccccc2)cc1", "outcome": "inactive"}
{"smiles": "C#CC1(O)CCCCC1", "outcome": "inactive"}
{"smiles": "ClCC(Cl)Cl", "outcome": "inactive"}
{"smiles": "Nc1ccc(-c2ccc(N)c(N)c2)cc1N", "outcome": "inactive"}
{"smiles": "Cc1ccc(N(SC(F)(Cl)Cl)S(=O)(=O)N(C)C)cc1", "outcome": "inactive"}
{"smiles": "Nc1c(Cl)c(Cl)c(Cl)c(Cl)c1Cl", "outcome": "inactive"}
{"smiles": "O=P1(NCCCl)OCCCN1CCCl", "note": "(stereo not given)", "outcome": "inactive"}
{"smiles": "Nc1cc(Cl)cc(Cl)c1", "outcome": "inactive"}
{"smiles": "Oc1ccc(Cl)cc1", "outcome": "inactive"}
{"smiles": "N#Cc1cc(I)c(O)c(I)c1", "outcome": "inactive"}
{"smiles": "N#CCCCl", "outcome": "inactive"}
{"smiles": "O=C(CCN1CC1)OCC(CO)(COC(=O)CCN1CC1)COC(=O)CCN1CC1", "outcome": "inactive"}
